LASV entry inh = blocks Lassa virus binding to or entry into cells; Lassa virus pseudotype entry inhibition, cell reporter; Potency, µM (titrated, usually from 37.9 µM), for the others: at the highest dose activity change, negative = inhibition, hits mostly inhibitors; hit rate 1.2% among 300,000; AID 540256; calls by dose curve; tested in HEK293 cells; note: potency is the fitted concentration of half-maximal effect; nearly all actives have a fitted effect of over 50% in size
Vaccinia Venus = vaccinia inhibition (Venus reporter); Potency, µM (top dose mostly 36.5 µM), for inactives: at the top dose activity change, negative = inhibition, usual class: inhibitors; Vaccinia virus Venus reporter expression, fluorescence; hit rate 0.46% among 330,000; calls by dose curve; tested in A549 cells; note: potency is the fitted concentration of half-maximal effect; nearly all actives have a fitted effect of over 30% in size
MARV entry inh = Marburg virus entry inhibition. AID 540276. Potency, µM (doses to about 37.8 µM), for inactives: at the highest dose activity change, negative = inhibition, most hits filed as inhibitors. Marburg virus pseudotyped entry inhibition, cell reporter. hit rate 1.8% among 300,000; calls by dose curve; tested in HEK293 cells; note: potency is the fitted concentration of half-maximal effect
HCV inhibitor = inhibitors of hepatitis C virus infection; Huh7.5.1 HCVcc-Cre infection, luciferase reporter, 44 h; Potency, µM (series often up to 41.8 µM), for the others: at the top dose activity change, negative = inhibition, actives largely listed as inhibitors; hit rate 3.4% among 340,000; AID 651820; active = well fitted inhibition curve with a large enough effect; inconclusive = small, poorly fitted or top-dose-only effect, or another doubt; inactive = no such curve, though single readings can be large or run the other way; note: potency is the fitted concentration of half-maximal effect
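Cells (1,000/well) were plated 4 h before compound, then infected with HCVcc-Cre virus (~0.5 moi). After 44 h further culture, infection was read as luciferase luminescence following a 15 min substrate incubation at room temperature.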
VACV mCherry inh = inhibitors of vaccinia virus infection (mCherry reporter signal); Vaccinia virus mCherry reporter infection, fluorescence; Potency, µM (doses to about 36.5 µM), without a hit: at the highest dose activity change, negative = inhibition, hits mostly inhibitors; hit rate 0.63% among 310,000; AID 720579; calls by dose curve; tested in A549 cells; note: potency is the fitted concentration of half-maximal effect; nearly all actives have a fitted effect of over 35% in size
HCMV antiviral = inhibitors of human cytomegalovirus; hit rate 4.5% among 410,000; activity change, negative = inhibition, % at 57.5 µM; AID 1259415; HFF cells, HCMV-luciferase reporter, 72 h; stronger effect = lower value; in the data active = activity change below about -60%; inconclusive = no clear call, values can overlap the other calls; inactive = above about -39%
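Two compound doses tested in HFFs infected with HCMV-luciferase, MOI 1 PFU/cell, 72 h at 37C. Lysate luminescence read with OneGlo; data normalized against buffer-only and 10uM Salinomycin inhibitor controls.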
* hit, by the source's call; i = inactive; ? = inconclusive; · = no result shown; [ ] = remark or other dose. Only some compounds are listed: those with a hit (about 7.8% of all), similar ones and a draw of the others. % is set by controls: 0 for no effect and ±100 for the full control effect.

SMILES	LASV entry inh	Vaccinia Venus	MARV entry inh	HCV inhibitor	VACV mCherry inh	HCMV antiviral
O=C(N/N=C/c1ccc(O)cc1)c1[nH]c2ccc(Br)cc2c1-c1ccccc1	?	·	?	3%	·	-94*
Cc1[nH]c2ccccc2c1/C=C/c1ccnc2ccccc12	·	80%	·	·	-29%	·
Cc1ccc2ccc3cc(C(=O)Nc4ccc(C)c(F)c4)nc3c2[nH]1	?	-27%	·	·	i	-76*
Cc1ccc(C(=O)NCCn2c(C)cc3ccccc32)cc1C	?	-13%	?	·	-11%	-69*
COc1ccc(-c2csc(NC(=O)C3CSC4(C)CCC(=O)N34)n2)cc1OC (configuration not stated)	-3%	-18%	0%	?	-16%	?
C#CC1(O)C(OC)=CC2C(=O)C1C(c1ccccc1)C2C (configuration not stated)	?	·	-4%[14.2 µM]	·	·	·
CCc1nn(CCCC(=O)NCc2ccco2)c(=O)c2cc3occc3n12	?	-8%	6%[46.1 µM]	?	i	?
O=c1ccc2[n+]([O-])c3ccc(O)cc3oc-2c1	·	·	·	12%	·	-61*
O=C1Nc2ccccc2C12OCC1(CO2)COC2(OC1)C(=O)Nc1ccccc12 (configuration not stated)	?	-7%	4%	-17%	-21%	3
COc1ccccc1OCC(=O)NCCS(=O)(=O)N1CCN(c2ccccc2OC)CC1	-3%[46.1 µM]	-7%	·	·	-13%	6
O=C(/C=C/c1ccccc1Cl)Nc1ccccc1	?	-21%	10µM*	?	i	131
Fc1ccc(N2CCN(c3nc4ccccc4c4nc(-c5ccccc5)nn34)CC2)cc1	·	-4%	3%[46.1 µM]	·	-4%	-25
CCCc1cc(=O)[nH]c(Nc2ccccc2O)n1	?	13%	-7%[46.1 µM]	·	-10%	24
NNC(=O)c1[nH]c2ccccc2c1-c1ccccc1	·	?	·	-4%	-13%	-95*
NCCc1ccc(OCc2ccccc2)c(OCc2ccccc2)c1	?	?	?	7.9µM*	18µM*	-94*
Cc1ccccc1NCC(=O)Nc1cc(S(=O)(=O)N2CCCCC2)ccc1C	·	·	·	-30%	·	-17
Cc1cc(C)cc(OCCOCCn2c(-c3ccc(Cl)cc3)nc3ccccc3c2=O)c1	-23%[46.1 µM]	-3%	7.1µM*	·	-6%	14
CCN(CC)C(=O)CSC1=C(C#N)[C@H](c2ccco2)C(C(=O)OCCOC)=C(C)N1	·	·	9%	·	·	·
COC(=O)[C@@H]1CCCN1Cc1ccc2c(c1)CN(Cc1coc3ccccc3c1=O)CCO2	·	14%	·	·	-4%	·
N#C/C(=N\Nc1ccc([N+](=O)[O-])cc1)C(N)=S	?	-15%	?	10µM*	-12%	-95*
COCCCn1cc(C(=O)c2cc(Br)ccc2O)cc(C#N)c1=O	?	6%	1.6µM*	-27%	?	-25
CCN1CCCC1CNC(=O)c1ccc2c(c1)NC(=O)/C(=C\c1ccccc1Cl)S2 (configuration not stated)	·	-26%	·	·	-12%	-63*
COc1ccc(CCNC(=O)CCCCn2c(=O)c3ccccc3n(CC(=O)Nc3c(C)cccc3C)c2=O)cc1OC	4%[46.1 µM]	-2%	-1%[46.1 µM]	·	-6%	-109*
O=c1[nH]c(Nc2ccccc2Cl)cc2ccccc12	·	-20%	·	?	-13%	4
COc1ccc(CNC(=S)N/N=C(/C)c2ccccc2)cc1	14µM*	-17%	?	1%	-9%	-2
SMILES	LASV entry inh	Vaccinia Venus	MARV entry inh	HCV inhibitor	VACV mCherry inh	HCMV antiviral
CC12CCC(=O)N1C(C(=O)Nc1nc(-c3ccc(F)cc3)cs1)CS2 (configuration not stated)	-13%	-9%	1%[46.1 µM]	-56%	i	-25
O=c1c2ccccc2nc(COc2ccccc2)n1/N=C/c1ccco1	?	-10%	32%	19%	·	14
CC(=O)NC(c1ccco1)c1cc(Cl)c2cccnc2c1O (configuration not stated)	·	·	·	·	·	-89*
Nc1nc(Cl)cc(-c2ccccc2)n1	-3%	11%	?	10%	16%	27
CCc1cnc2c(c1SCc1cc(OC)cc(OC)c1)c(=O)n(C)c(=O)n2C	-13%[46.1 µM]	-20%	·	·	-28%	12
COc1cc2nc(N(CCCN(C)C)C(=O)c3ccc(S(=O)(=O)N(C)C4CCCCC4)cc3)sc2cc1OC	?	-26%	?	-12%	-13%	-8
